The assay has as its system VDR:RXRa (NR concentration 270 nM, RXRa partner concentration 90 nM). The experiment in a line: PBM binding z-score (relative to random genomic background probes); higher = stronger binding; sequences stand for … in GC…GCGATTGACAGCGTAGAATGAAGG
The method, then: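 Protein-binding microarray (Agilent 4x180K custom design, double-stranded 60-nt probes: 5' GC cap, 34-nt variable region, 24-nt constant primer region; full probe sequence given). Purified or IVT nuclear receptor:RXRα heterodimers (3:1 NR:RXRα, mostly 270:90 nM) or homodimers were incubated for 1 h in PBS with 2% milk and no ligand, then detected with Alexa488 antibodies. Fluorescence from o1-orientation probes (~5 replicates averaged) was converted to z-scores against 500 random hg19 background probes. Variable regions are seed direct-repeat (DR0–DR5) sites, all their single-nucleotide variants and half-site ablations.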
As for TTGCCTAGGTCATTCAGGGGCCAGTATAGAAAGC, the PBM binding z-score came out at 3.15. The value for GCATATAGCTAATACAAGGTGAAAGTCCGATTGT was 0.231; that for TCTAGTTGGTCACTGAGGTCACACACGACGGGTA was 6.51; that for CCTGCTAGGTAAATGGTCAGCTAAAGCAGCTCGC was -0.541.

Turning to GCTAGATGGTCAGTAAAAGGTCACACACCGGTCG, the PBM binding z-score worked out at 3.91. In the case of TATCGGAGGACACGAAAGGTCAGAGCTCGACATC, the PBM binding z-score stood at 3.49. CCGACTGGGGCAAGGTTACCATTACGCACAGCCA came in with a PBM binding z-score of 0.00135. For CCGACTGGGGCAAAGGCTACCATACTCAGTACGA the value was -0.358. The value for AGAATGCGGTTACCAAAGATCAGGGAAACGCTTG was -0.612; that for TAGCCTAGGTCAGATCGGCCCAGTATACGCTATA was 0.134. For AGAATTAGGTTAAGATCAGGGAAACAGAATACAT the value was 0.418; for CCAGACAGGTGAAAGGTAATTCAGTCTGGTACGC, 0.632. The sequence CAGCCTAGGTCAGGGCCAGGATAGGAGGAACGTT showed a PBM binding z-score of 0.0936. The value for CTAACTAGGTCAGAACAGGACAGTGAAGGATGAT was 0.705; that for TCAGACAGGTGAAGTTAACTCAGGTACGCAGTCG was 0.573. The value for ACATACGGGTCAACGAGGTTATAGCACGCGTATA was 7.57. Sequence ACAGACAGGTGATGAAGGTAAGTCAGGCTATCAT displayed a PBM binding z-score of -0.133. For CGAACGAGGTCAAGGACAGTGAATCTCCGCACGC, the PBM binding z-score came out at 5.09. The value for ATGGAAAGGTCGACGAGGTGAGTATACACCGTTT was 5.25; that for CCTTACGGGTCACTGACAGGTTAAAGCATTTGGA was 3.75.

AGTCAAAGTTCGCTAGGTAACGTAAGATTCAGCT yielded a PBM binding z-score of 0.489. For ATCTCTAGGTAAAGATAGTTCAGTGTATGCAAAT the value was 0.93; for TCGAGTAGGTTACCAATGGGGCCTTCAGCTTTCT, -0.371; for TCGCCTAGGTCATTGGGCCAGTATAGTACGCATC, 2.23. For CAAACTAGGTCACATAGGTCAAAGTCCGTGCGTA the value was 6.27; for TCTCGGGGGACACGAAGGTCAGAGCTTTCCAGAG, 3.72; for CCTAGCAGGCCAATCTGGGCCACTCAAGGCTTGA, -0.783. For AAACCAAGGTGATCGTGAGGTCGTTGATACTAAC the value was 3.21; for ACAGACAGGTAATGAAGGTAACTCAGGCTATCAT, 0.244; for ACTAGCAGGCCACGTTTGGGTCACTCAAACAAAG, 0.312.

ATCGAAAGGTCGATGAGGTGAGTATACACCGTTT had a PBM binding z-score of 5.2. Sequence GCGACTGGGGCATCAGCAGGTTACCCTAACTTAA gave a PBM binding z-score of -0.249.

In the case of CCGAGTAGGTTATGGGCCATTCAGGCAACGGTGA, the PBM binding z-score is -0.116. The value for TCGAGTAGGTTACCAACGGGGCATTCAGCTTTCT was 0.126. On to TCTAGCAGGCCAGAGGGTCACTCAGGAGGTACGG, for which the PBM binding z-score amounted to 1.56. For ATCTCTAGGTAAAGATAGCTCAGTGAATGCAAAT the value was -0.433; for TCTTTTAGTTGAAGGGCAACCGACGAGTCCGTTT, 0.995.

Take GGAACGCGGGCAAGTTGATAGCAGAGTTTGATGG: the PBM binding z-score was -0.834. In turn, CCTCGGAGGACAGAAGGACAGAGCTGTCCGCTTT came in with a PBM binding z-score of -0.413. The sequence TCTCGGAGGACACGCAGGTCAGAGCTTTCCAGAG came in with a PBM binding z-score of 1.58.

The record behind these values is the supplement of paper PMC6555819.
